The sample as a whole holds a higher share of hits than the screen did.
KDM5B inhibitor = blocks human KDM5B histone demethylase activity; Potency, µM (series often up to 57.7 µM), most hits filed as inhibitors; Q9UGL1; KDM5B demethylase, FDH-coupled NADH fluorescence (FDH is formaldehyde dehydrogenase); 220,000 compounds, 2.6% hits; active = well fitted inhibition curve with a large enough effect; also: 0% is about no effect; nearly all actives have a fitted effect of over 70% in size
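Compound dilutions met 200 nM (final) KDM5BΔAP for 10 min at room temperature before substrate addition. The substrate mix held 12.5 µM H3K4me3 with cofactors 25 µM α-ketoglutarate and 50 µM Fe²⁺. NADH signal gain over 30 min defined activity.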
An asterisk follows results filed as active; i = inactive. Potency is read from the fitted curve at half-maximal effect.

SMILES	KDM5B inhibitor
CC(=O)c1ccc(NC(=O)CSc2nnc3ccc(-c4ccc(F)cc4)nn23)cc1	i
COc1ccc(C(=O)/C=C/c2ccc(F)cc2)c(OC(=O)c2ccccc2C)c1	i
O=c1c(-c2ccc(Cl)cc2)coc2cc(OCCN3CCCCC3)ccc12	i
Fc1ccc(NC(=S)NCCCc2ccccc2)cc1	i
COc1ccccc1CNC(=O)[C@H]1CCC[C@H]1NC(=O)c1ccncc1	i
CCCN(C)C(=O)c1cc(-c2ccncc2)cn1Cc1ccccc1C	i
CCCCN(Cc1ccccc1)c1ccc(NS(=O)(=O)c2ccc(CC(C)C)cc2)cc1C(=O)O	i
Cc1cc(C)c(C)c(S(=O)(=O)N2CCn3c(nn(CC4CC4)c3=O)C2)c1C	i
CC(=O)Nc1cccc(-c2csc(Nc3ccccc3)n2)c1	i
O=C(NC1CCCCC1)N1C[C@@H]2C[C@H](C1)c1c(NS(=O)(=O)c3cccc(F)c3)ccc(=O)n1C2	i
CN(C)c1cccc(C(=O)N2CCCN(c3cc(-c4ccccc4)[nH]n3)CC2)c1	i
O=C(/C(C=Nc1ccccc1Cl)=C(/O)c1ccco1)C(F)(F)F	i
COc1ccc(NC(=O)c2ccc3c(c2)NC(C)(CNc2ccccc2)CO3)cn1 (configuration not stated)	i
COc1ccccc1-c1ccc(C(=O)N2C[C@@H](N(C)C)[C@H](C(C)C)C2)cc1	28µM*
COc1ccc(-c2cc(-c3ccc(F)cc3OC)cn3cncc23)cc1	10µM*
CNC(=O)[C@@H]1CN(C(=O)c2ccc(OC)nc2)C[C@H]1COC	i
c1ccc(-c2nc3cnccn3c2Nc2ccc3c(c2)OCCO3)cc1	i
COCC(C)NC(=O)c1cn(C)nc1-c1ccc2c(c1)OCCCO2 (configuration not stated)	i
COc1ccccc1-c1cc(-c2ccsc2)c2onc(C)c2n1	28µM*
Cc1ccccc1-c1nnc(SCc2cn3cccc(C)c3n2)o1	i
O=C1CCC(CNC(=O)c2nc(-c3ccccc3)cc3[nH]ccc23)N1 (configuration not stated)	32µM*
O=C1NCc2ccccc2CC12CCCN2Cc1ccc(O)cc1O (configuration not stated)	89µM*
CN1[C@@H](CCC(=O)N2CCN(c3ccccn3)CC2)CNC(=O)[C@@H]2[C@H]1CCN2Cc1cccs1	28µM*
COc1ccc(CCNC(=O)C2CC(=O)N(c3n[nH]c4cccc(F)c34)C2)cc1OC (configuration not stated)	i
COc1cccc(CNC(=O)C2CCN(C(=O)c3cc4c(=O)[nH]c(C)cn4n3)CC2)c1	i
SMILES	KDM5B inhibitor
O=C(Nc1ccc2ncnc(N3CCCC3)c2c1)c1cccc(Br)c1	32µM*
O=C(NC1CCCN(c2cc(-c3ccccc3)[nH]n2)C1)c1ccc(C(F)(F)F)cc1 (configuration not stated)	i
Cc1ccc(Cn2cc(-c3ccncc3)cc2C(=O)NC2CC2)cc1	i
Fc1ccc2nc([C@H]3CCN(Cc4ccc(F)c(F)c4)C3)[nH]c2c1	i
Cc1nccc(N2CCC(COc3ccc4c(cnn4CC[S+](C)(=O)[O-])c3)CC2)n1	i
COc1ccccc1CN1CCc2nc(C(=O)Nc3nc(C)cs3)oc2CC1	i
O=C(C1CC1)N1CCCC(CN2CCOCC2)CC1 (configuration not stated)	i
CC(=O)N1CCN(C(=O)C[C@@H]2C[C@@H](C(C)C)[C@H](CC#N)C=C2C)CC1	i
Cc1ccc(NC(=O)CSc2nccn2Cc2ccccc2Cl)cc1	i
CN(C)C[C@@H]1CN(c2ccncn2)C[C@H]1NC(=O)c1nccc2ccccc12	i
CC(C)C(=O)N1CCCCCCNC(=O)[C@@H]2C[C@@H](C(=O)N3CCN(c4ccccn4)CC3)C[C@@H]21	25µM*
Cc1ccc(-c2cnc(CCC(=O)N3CCN(CC(=O)Nc4cccc(F)c4)CC3)o2)cc1	i
COc1ccc(Cc2nc(P(=O)(OC)OC)c(NCc3ccc4c(c3)OCO4)o2)cc1	i
Cc1ccccc1NC(=O)C1CCN(c2nc3ccccc3o2)CC1	i
O=C(Nc1cccc(Cl)c1)c1cc2n(n1)CC(c1ccc3c(c1)OCO3)OC2 (configuration not stated)	25µM*
Cc1cn2nc(C(=O)Nc3ccc4c(c3)OCCO4)cc2c(N2CCSCC2)n1	32µM*
NC(=O)NCCC(=O)N1CCc2[nH]nc(-c3cccc4ccccc34)c2C1	i
CC(C)n1cnnc1CC1CCN(C(=O)Nc2ccc3c(c2)OCCO3)CC1	i
Nc1cc(N)nc(SCc2ccc(C(F)(F)F)cc2)n1	i
Cn1ccc2cc(S(=O)(=O)N3CCC(C(=O)NCCCN4CCOCC4)CC3)ccc21	i
CCCS(=O)(=O)N1CC(Oc2ccccc2-c2nc(C3CC3)no2)C1	i
Cc1cc(C(=O)NCc2cccnc2N(C)C)no1	i
OC1(CN2CCCCC2)CCN(c2cccc(C(F)(F)F)n2)C1 (configuration not stated)	28µM*
CN(C)CCOCC1(C)COc2ccc(C(=O)Nc3ccc4[nH]ccc4c3)cc2N1 (configuration not stated)	i

High-throughput results from PubChem.
